# GLA spleen mod = qHTS Assay for Inhibitors and Activators of Human alpha-Galactosidase From Spleen Homogenate | Alpha-galactosidase A (Homo sapiens), P06280 | human spleen homogenate, 4MU-alpha-Gal fluorescence, 40 min | Potency, µM (highest dose often 80 µM), inactives show top-dose activity change, negative = inhibition, hits mostly inhibitors | actives 0.008% (n = 240,000);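 note: potency is the fitted concentration of half-maximal effect; 0% = enzyme with vehicle and -100% = no enzyme basal signal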
# Target sequence (P06280 32-429 limits assumed): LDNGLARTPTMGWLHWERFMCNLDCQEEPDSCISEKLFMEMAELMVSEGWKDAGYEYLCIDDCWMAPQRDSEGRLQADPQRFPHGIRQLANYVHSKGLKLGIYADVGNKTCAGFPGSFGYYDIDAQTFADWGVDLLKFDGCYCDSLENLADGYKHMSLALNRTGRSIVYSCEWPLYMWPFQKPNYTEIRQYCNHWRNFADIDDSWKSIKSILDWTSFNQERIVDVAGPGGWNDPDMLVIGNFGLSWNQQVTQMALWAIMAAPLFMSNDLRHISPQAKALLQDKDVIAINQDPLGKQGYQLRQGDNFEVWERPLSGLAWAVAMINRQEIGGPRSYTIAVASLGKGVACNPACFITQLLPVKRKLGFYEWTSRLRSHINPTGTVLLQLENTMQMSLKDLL
#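 Human spleen homogenate (1 ug) as enzyme source, 4-methylumbelliferyl-alpha-D-galactopyranoside 1 mM final, citrate/phosphate pH 5.0 with 0.01% Tween-20. Compounds 40 min at 37C, NaOH/glycine stop; fluorescence Ex 365/Em 440, Hill-fit AC50.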
# N370S GC = qHTS Assay for Inhibitors and Activators of N370S glucocerebrosidase as a Potential Chaperone Treatment of Gaucher Disease; Lysosomal acid glucosylceramidase (Homo sapiens), P04062; N370S GC spleen homogenate, 4MU-glucoside fluorescence; Potency, µM (highest dose often 59.4 µM), for inactives: at the top dose activity change, negative = inhibition, hits mostly inhibitors; actives 0.092% (n = 330,000); AID 2101, 2009;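 note: potency is the fitted concentration of half-maximal effect; 0% = full enzyme activity and -100% = no enzyme basal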
# GAA inhib = qHTS Assay for Inhibitors of Human alpha-Glucosidase as a Potential Chaperone Treatment of Pompe Disease; Lysosomal alpha-glucosidase (Homo sapiens), P10253; purified human GAA, 4-MU-alpha-glucoside fluorescence; Potency, µM (top dose mostly 76.9 µM), for inactives: at the highest dose activity change, negative = inhibition, actives largely listed as inhibitors; actives 0.005% (n = 200,000); AID 1466, 2008;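 note: potency is the fitted concentration of half-maximal effect; plate controls were uninhibited enzyme wells for no effect and no-enzyme background for full effect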
#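 Compounds are titrated up to 77 uM against 4 nM human enzyme. Substrate 4-methylumbelliferyl-alpha-D-pyranoside (400 uM) reacts 20 min at room temperature in pH 5.0 buffer; liberated 4-methylumbelliferone is read at 440 nm.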
# aGlu spleen mod = qHTS Assay for Inhibitors and Activators of Human alpha-Glucosidase From Spleen Homogenate | Lysosomal alpha-glucosidase (Homo sapiens), P10253 | human spleen homogenate, 4-MU-alpha-glucoside fluorescence | Potency, µM (series often up to 79.9 µM), without a hit: top-dose activity change, negative = inhibition, usual class: inhibitors | actives 0.006% (n = 240,000);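 note: potency is the fitted concentration of half-maximal effect; 0% = enzyme with vehicle and -100% = no enzyme basal signal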
#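 Human spleen homogenate (1 ug) with 4-methylumbelliferyl-alpha-D-glucopyranoside (1 mM final) in 50 mM citrate/phosphate pH 5.0, 0.01% Tween-20; 40 min at 37 C. Stopped at pH 10; 4-MU fluorescence Ex 365/Em 440 nm; AC50 by Hill fit.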
# GAA glycogen mod = qHTS Assay for Inhibitors and Activators of Human alpha-Glucosidase Cleavage of Glycogen; Lysosomal alpha-glucosidase (Homo sapiens), P10253; actives 0.38% (n = 300,000); AID 2100, 2009; recombinant GAA, glycogen substrate, Amplex Red glucose oxidase fluorescence; Potency, µM (top dose mostly 76.4 µM), for inactives: at the top dose activity change, negative = inhibition, most hits filed as inhibitors;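 note: potency is the fitted concentration of half-maximal effect; 0% = full enzyme reaction and -100% = no-enzyme basal signal; the screen sought inhibitors and activators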
#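 Recombinant enzyme (4 nM final) with compounds titrated up to 77 uM and bovine liver glycogen (30 ug) in citrate pH 5.0, 0.01% Tween-20, 37 C 40 min. Released glucose detected by Amplex Red/glucose oxidase (Ex 573/Em 610); AC50 from Hill fits.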
# GLA inh pH 4.5 = qHTS Assay for Inhibitors of Human alpha-Galactosidase at pH 4.5; purified enzyme, 4-MU-alpha-Gal fluorescence, pH 4.5; 230,000 tested, under 10 active; activity change, negative = inhibition, % at 105 µM; Alpha-galactosidase A (Homo sapiens), P06280; AID 1467, 2008;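 note: 0% = full activity with enzyme and -100% = basal without enzyme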
# Numbers without * were called inactive; ? = inconclusive; . = not tested or not shown; [ ] = remark or other dose. Sampled rows, rich in hits. Any-hit rate of the full collection: about 0.43%. Calls come from the whole dose curve; as a rule, active = well fitted curve in the direction sought with a large enough effect; inconclusive = small, poorly fitted or top-dose-only effect, or another doubt; inactive = no such curve, though single readings can be large; an effect the other way counts as inactive or inconclusive.
SMILES,GLA spleen mod,N370S GC,GAA inhib,aGlu spleen mod,GAA glycogen mod,GLA inh pH 4.5
COc1ccc(NC(=S)N2CCCC(c3nc4ccc(C)cc4[nH]3)C2)c(OC)c1 (centres undefined),9%,14%,-5%,1%,16µM*,-16
O=C(N/N=C/c1ccncc1)c1cccc(N/N=C/c2ccncc2)c1,-9%,-14%,0%,-2%,-3%,-5
COc1ccc(N2C(=O)CC(Nc3ccc(N4CCOCC4)cc3)C2=O)c(OC)c1 (centres undefined),4%,25%,?,-4%,?,10
C/C(CCC(=O)OC[C@@H]1O[C@H](C#Cc2ccccc2)C=C[C@@H]1Oc1ccc(C)cc1)=N/O[C@@H](C)c1cn([C@H]2COC[C@H]2O)nn1,6%[17.5 µM],-9%[12.8 µM],.,4%[17.4 µM],.,.
CC[C@H](C)[C@H](NC(=O)[C@H](Cc1ccccc1)NC(=O)[C@H](CC(C)C)NC(=O)[C@H](CCSC)NC(=O)[C@H](CCC(=O)O)NC(=O)[C@H](CCC(=O)O)NC(=O)[C@H](CC(=O)O)NC(=O)[C@H](CO)NC(=O)[C@@H]1CCCN1C(=O)[C@H](CCCCN)NC(=O)[C@@H](N)[C@@H](C)O)C(=O)N[C@@H](Cc1ccc(O)cc1)C(=O)NCC(=O)N[C@@H](Cc1cnc[nH]1)C(=O)N[C@@H](Cc1ccc(O)cc1)C(=O)N[C@@H](CCCCN)C(=O)N[C@@H](CCC(N)=O)C(=O)N[C@@H](C)C(=O)N[C@H](C(=O)N[C@H](C(=O)NCC(=O)N[C@@H](CC(=O)O)C(=O)N[C@H](C(=O)N[C@@H](CC(N)=O)C(=O)N[C@H](C(=O)N[C@@H](CCC(=O)O)C(=O)N[C@@H](CCCNC(=N)N)C(=O)N1CCC[C@H]1C(=O)NCC(=O)N[C@@H](CCSC)C(=O)N[C@@H](CC(C)C)C(=O)N[C@@H](CC(=O)O)C(=O)N[C@@H](Cc1ccccc1)C(=O)N[C@H](C(=O)O)[C@@H](C)O)[C@@H](C)O)[C@@H](C)CC)C(C)C)[C@@H](C)O,-14%,-2%,.,1%,.,.
COc1ccc(S(=O)(=O)Nc2c(C(=O)O)[nH]c3ccc(OC)cc23)c(OC)c1,.,0%,.,.,?,.
Cc1ccc(NC(=S)N/N=C/c2c(C)[nH]c3ccccc23)cc1,7%,?,-12%,0%,28µM*,-9
Cc1c(N=Cc2cccs2)c(=O)n(-c2ccccc2)n1C,12%,-3%,-3%,8%,25µM*,-11
COc1cc(C2CC(=O)Oc3c2c(=O)[nH]c2ccccc32)cc(OC)c1OC (centres undefined),.,.,.,.,50µM*,.
O=C(CN1CCN(S(=O)(=O)c2ccc(Cl)cc2)CC1)c1ccc(O)c(O)c1,.,-28%,.,.,8.9µM*,.
CCOC(=O)N/N=C1/C[C@@H](O)[C@@H](O)[C@@H]2[C@@H]3C(=O)N(C[C@@H]4CCCO4)C(=O)[C@H]3CC[C@H]12,-2%[17.5 µM],6%[12.8 µM],.,0%[17.4 µM],.,.
Nc1cc(S(=O)(=O)Nc2cc(Cl)ccc2Cl)ccc1N1CCCC1,1%,14%,.,-5%,18µM*,-3
O=C(NNc1cc(N2CCOCC2)nc(N2CCOCC2)n1)c1ccc(Cl)c(Cl)c1,0%,10%,-13%,-10%,-6%,-14
CCN(CC)CCCN1C=C2C(=O)C(C)(OC(=O)c3cccs3)C(=O)C=C2C=C1CCCC(=O)OC (centres undefined),5%[17.5 µM],5%[12.8 µM],.,14%[17.4 µM],.,3
COc1ccc(C(=O)C2CCCN(C3Cc4ccccc4C3)C2)cc1OC (centres undefined),14%,11%,?,-1%,16µM*,2
COc1ccc(-c2nc3ccccc3s2)cc1NC(=O)c1ccc(F)cc1,.,.,.,.,1%[76.3 µM],.
COc1ccc(S(=O)(=O)Nc2c(C(=O)O)[nH]c3ccc(OC)cc23)cc1,.,-7%,.,.,?,.
CCc1ccc(N2CCN(C(=O)c3ccc4c(c3)OCO4)CC2)cc1,.,-7%,.,.,-1%[76.3 µM],.
O=C(NNc1ccc(C2CCCCC2)cc1)C(O)(c1ccccc1)c1cccs1 (centres undefined),6%,?,-14%,-15%,20µM*,-9
Cc1ccc(OC2C(O)COC2/C=C/C#Cc2ccc(C(C)(C)C)cc2)cc1 (centres undefined),14%[17.5 µM],2%[12.8 µM],.,3%[17.4 µM],.,.
O=C(Nc1ccccn1)C(=O)Nc1ccccn1,8%,1%,2%,4%,7%,-5
Cc1ccc(C(C(=O)NC(C)(C)C)N(Cc2ccco2)C(=O)Cn2nnc(-c3cccs3)n2)cc1 (centres undefined),10%,4%,-4%,4%,6%,-2
CN1[C@H]2CC(OC(=O)[C@H](CO)c3ccccc3)C[C@H]1[C@H]1O[C@H]12 (some centres undefined),8%,-1%,.,6%,.,.
C/C=C/OC(=O)NC(c1ccccc1)[C@]1(C(C)=O)CCCC1=O (some centres undefined),-3%[17.5 µM],7%[12.8 µM],.,1%[17.4 µM],.,.
COc1cccc(/C=C2/C(=O)NN(c3ccc(C)c(C)c3)C2=O)c1,.,2%,.,.,32µM*,.
SMILES,GLA spleen mod,N370S GC,GAA inhib,aGlu spleen mod,GAA glycogen mod,GLA inh pH 4.5
Nc1ccccc1C(=O)NNc1c2ccccc2nc2ccccc12,8%,?,.,1%,40µM*,-1
COc1cccc([C@@H]2Oc3ccc(OC)cc3C(=O)[C@H]2OC(=O)NS(=O)(=O)c2ccc(C)cc2)c1,8%,1%,.,-4%,.,-3
COc1ccc(C(=O)NNC(=S)NC(=O)C(C)(C)C)cc1,-6%,-7%,1%,-5%,7.9µM*,2
COc1ccc(NC(=S)NNC(=S)Nc2cccc(C(F)(F)F)c2)cc1,-5%,-19%,-6%,4%,4.5µM*,-12
CCOC(=O)c1c(C)oc2c1cc(O)c1ccccc12,-2%,12%,1%,-13%,?,-13
Cn1c(=O)n(C)c2cc(N3CCCCC3)c(NC(=O)c3ccccc3)cc21,.,-17%,.,.,-10%[76.3 µM],.
c1cncc(-c2nc3ccccn3c2Nc2ccc3c(c2)OCCO3)c1,-6%,-1%,-5%,-2%,18%,-18
O=C1CC(N2CCN(c3ccc(O)cc3)CC2)C(=O)N1c1ccc2c(c1)OCO2 (centres undefined),-6%,-8%,12%,3%,16µM*,0
COc1ccc(/C=N/Nc2nccnc2Cl)c(OC)c1,-25%,-6%,7%,-5%,?,-1
COc1cc(C2c3sc(=O)[nH]c3SC3C(=O)N(c4ccc(C)cc4)C(=O)C32)ccc1O (centres undefined),-4%,-11%,-9%,-1%,11µM*,1
CC(C)Cn1c(-c2ccc(S(=O)(=O)N3CCCC3)cc2)csc1=Nc1ccccc1,.,.,.,.,-3%[76.3 µM],.
CC(C)CNC(=O)NC1(C(F)(F)F)Oc2ccccc2O1,-2%,-11%,-3%,3%,-18%,-7
CC(C)[C@@H]1NC(=O)[C@H](CCCCN)NC(=O)[C@@H](Cc2c[nH]c3ccccc23)NC(=O)[C@H](Cc2ccc(O)cc2)NC(=O)[C@@H](NC(=O)[C@H](N)Cc2ccccc2)CSSC[C@@H](C(=O)N[C@@H](Cc2c[nH]c3ccccc23)C(N)=O)NC1=O,-10%,-2%,.,-9%,.,.
Cc1ccccc1CN1C(=O)/C(=C\c2ccc(C(=O)NCCN3CCOCC3)cc2)Sc2ccccc21,.,?,.,.,0%[76.3 µM],.
CN(C(=O)N1CCN(S(=O)(=O)c2ccccc2)CC1)c1ccccc1,2%,.,35µM*,-1%,-15%,-30
CCc1nnc(N/N=C/c2c(F)cccc2Cl)n1N,.,-2%,.,.,-9%[76.3 µM],.
COc1ccc(Cn2c(C)nnc2-c2cnn(C)c2N)cc1,28µM*,5%,5%,?,-1%,12

# Compound activity deposited in PubChem by National Center for Advancing Translational Sciences (NCATS).
